According to PubChem BioAssay (EPA / NIEHS):
Active and inactive are the calls of the source. Rule for the calls: active = hit-call score of the fitted dose curve at least 0.9, where 1 is the maximum; inactive = score below 0.9.

Each molecule was assayed on Insulin-like growth factor-binding protein 1 (IGFBP1), IGFBP1 (gene 3484) (assay: LTEA_HepaRG_IGFBP1: Life Technologies and Expression Analysis (LTEA) Assay for Insulin-like growth factor-binding protein 1 (IGFBP1) using HepaRG (AID 2283508)). Conditions: mRNA level, 48 h; actives raise or lower the signal.
How it was run: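 HepaRG cells, plated 48 h then switched to serum-free induction medium, exposed in duplicate for 48 h to 8-point half-log series from 100 uM in 0.5% DMSO. mRNA measured by qRT-PCR, normalized to ACTB/GAPDH/POLR2A; bidirectional fit versus DMSO.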

SMILES | AC50 | outcome
COc1cc2c(c(OC)c1OC)-c1ccc(OC)c(=O)cc1[C@@H](NC(C)=O)CC2 | 0.584 µM (active) | 
CCn1nc(C)c2c1C(=O)NCC(c1ccc(O)cc1)=N2 |  | inactive
CCCCCCCCCC |  | inactive
O=C(O)c1ccc2c(c1)nc(C(=O)NC1CCN(C3CC3)CC1)n2Cc1cc(-c2ccc(Cl)s2)on1 |  | inactive
Nc1ccn([C@@H]2O[C@H](CO)[C@@H](O)[C@@H]2O)c(=O)n1 |  | inactive
NC(=O)NN=Cc1ccc([N+](=O)[O-])o1 | 50 µM (active) | 
OC(Cn1cncn1)(Cn1cncn1)c1ccc(F)cc1F |  | inactive
OCc1ccccc1 |  | inactive
NNC(=O)c1ccncc1 |  | inactive
CCc1ccc(O)c(C(C)(C)C)c1 |  | inactive
CCOC(N)=O |  | inactive
CC(C)CCCCCCOC(=O)C1CCCCC1C(=O)OCCCCCCC(C)C (centres undefined) |  | inactive
c1ccc(C(O[C@@H]2CCCN(CCc3ccc4c(c3)OCO4)C2)c2ccccc2)cc1 | 86.9 µM (active) | 
CC(C)C(=O)Nc1ccc([N+](=O)[O-])c(C(F)(F)F)c1 | 66.7 µM (active) | 
NC(=O)N(O)[C@@H]1COc2cc(OCc3ccccc3)ccc21 |  | inactive
O=c1[nH]cnc2c1ncn2[C@H]1CC[C@@H](CO)O1 |  | inactive
NC(N)=O |  | inactive
COCc1nnc(-c2ccc[n+]([O-])c2)n1-c1c(Cl)c(Cl)cc2[nH]c(=O)c(=O)[nH]c12 |  | inactive
OC[C@H]1O[C@@H]2O[C@H]3[C@H](O)[C@@H](O)[C@@H](O[C@H]4[C@H](O)[C@@H](O)[C@@H](O[C@H]5[C@H](O)[C@@H](O)[C@@H](O[C@H]6[C@H](O)[C@@H](O)[C@@H](O[C@H]7[C@H](O)[C@@H](O)[C@@H](O[C@H]1[C@H](O)[C@H]2O)O[C@@H]7CO)O[C@@H]6CO)O[C@@H]5CO)O[C@@H]4CO)O[C@@H]3CO |  | inactive
